These results are taken from PubChem BioAssay (NCATS).

Records with an inconclusive call do not appear. A call without a number means that no potency is given here. Calls of active or inactive are those of the source. The call rests on the fitted dose curve; in most records, active means well fitted curve in the direction sought with a large enough effect; inconclusive means small, poorly fitted or top-dose-only effect, or another doubt; inactive means no such curve, though single readings can be large; an effect the other way counts as inactive or inconclusive.

Test [1] deals with Cytochrome P450 3A4 (Homo sapiens) (UniProt P08684). Kind of test: qHTS Assay for Activators of Cytochrome P450 3A4 (AID 885). Further: nearly all actives have a fitted effect of over 65% in size. The note with it: recombinant CYP3A4, Luciferin-PPXE luminescence, 60 min; series mostly up to 57.1 µM. Put shortly:
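Using 20nM recombinant human CYP3A4 in potassium phosphate (200mM), substrate Luciferin-PPXE at 25uM, luminescent luciferin detection followed a 60-min RT NADPH reaction; data scaled to 57 uM ketoconazole.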
Background: Quantitative high-throughput screening tests each substance at several concentrations.

Test [2] addresses Ubiquitin carboxyl-terminal hydrolase 1 (Homo sapiens) (UniProt O94782). Put plainly: Inhibitors of USP1/UAF1: Pilot qHTS (AID 504865). Further: nearly all actives have a fitted effect of over 35% in size. Further: potency means the concentration at half of the fitted maximal effect. The note with it: purified USP1/UAF1, Ub-rhodamine cleavage fluorescence; series mostly up to 114 µM. Put shortly: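 Enzyme-free wells gave the negative control, while test wells held 1nM USP1/UAF1 preincubated with compound for 15 min at room temperature. Ub-Rho at 150nM final started the reaction, and fluorescence at 480/540 nm was recorded kinetically.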

Test [3] concerns the target DNA dC->dU-editing enzyme APOBEC-3G (Homo sapiens) (UniProt Q9HC16). Put plainly: qHTS for inhibitors of Vif-A3G interactions: Validation (AID 588379). Further: potency means the concentration at half of the fitted maximal effect. The note with it: Vif-A3G protein interaction assay; series mostly up to 46.1 µM. Put shortly: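 Yellow fluorescence (Ex 488, Em 500-530) of Vif-coexpressing HeLa A3G-eYFP cells, scanned by Acumen cytometer, reports blocked A3G degradation. Cells plated at 700/well overnight at 37 deg C before compound addition, then a further overnight compound incubation at 37 deg C.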

The target in test [4] is Cytochrome P450 3A4 (Homo sapiens) (UniProt P08684). Kind of test: qHTS Assay for Inhibitors and Substrates of Cytochrome P450 3A4 (AID 884). Further: nearly all actives have a fitted effect of over 50% in size. Further: potency means the concentration at half of the fitted maximal effect. The note with it: recombinant CYP3A4, Luciferin-PPXE luminescence; series mostly up to 57.1 µM. In outline:
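Luminescent readout of luciferin produced by CYP3A4 (20 nM) dealkylation of Luciferin-PPXE, 25 uM (its KM). NADPH-driven reaction ran 60 min at RT after 10 min compound preincubation; data scaled to 57 uM ketoconazole as 100% inhibition.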

Test [5] is described as follows: Confirmation and Secondary Assay for Modulators of Hemoglobin Beta Chain Splicing at IVS2 654 locus (AID 910).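 Further: HeLa cells stably carrying EGFP split by mutant beta-globin IVS2-654 intron; per-well total GFP intensity by laser scanning cytometry after 2-day treatment.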 The note with it: HeLa EGFP-654 splicing reporter, GFP fluorescence, 48 h; series mostly up to 46.1 µM. In outline: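 Readout: per-well total peak green fluorescence (488 nm ex, 500–520 nm em) from objects 5–250 µm, reflecting correct splicing of an EGFP-654 reporter. Compounds were applied for 2 days at 37 °C to overnight-plated HeLa EGFP-654 cells; controls were DMSO and 500 nM IVS2-654 PNA.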

The target in test [6] is Luciferin 4-monooxygenase (Photinus pyralis) (UniProt P08659). Kind of test: Biochemical firefly luciferase enzyme assay for NPC (AID 624030).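 Further: purified P. pyralis luciferase at 10 nM with luciferin and ATP substrate; nearly all actives have a fitted effect of over 70% in size.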 The note with it: purified P. pyralis luciferase, luminescence, 5 min; series mostly up to 58.6 µM. Put shortly: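 Direct inhibition of firefly luciferase enzyme (10 nM final, 50 mM Tris Acetate) assessed by luminescence within 5 minutes. Percent activity scaled between DMSO and PTC124 positive control, with concentration-effect curves classified by fit quality and response.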
Chain of Luciferin 4-monooxygenase (Photinus pyralis) (P08659 whole entry, looked up): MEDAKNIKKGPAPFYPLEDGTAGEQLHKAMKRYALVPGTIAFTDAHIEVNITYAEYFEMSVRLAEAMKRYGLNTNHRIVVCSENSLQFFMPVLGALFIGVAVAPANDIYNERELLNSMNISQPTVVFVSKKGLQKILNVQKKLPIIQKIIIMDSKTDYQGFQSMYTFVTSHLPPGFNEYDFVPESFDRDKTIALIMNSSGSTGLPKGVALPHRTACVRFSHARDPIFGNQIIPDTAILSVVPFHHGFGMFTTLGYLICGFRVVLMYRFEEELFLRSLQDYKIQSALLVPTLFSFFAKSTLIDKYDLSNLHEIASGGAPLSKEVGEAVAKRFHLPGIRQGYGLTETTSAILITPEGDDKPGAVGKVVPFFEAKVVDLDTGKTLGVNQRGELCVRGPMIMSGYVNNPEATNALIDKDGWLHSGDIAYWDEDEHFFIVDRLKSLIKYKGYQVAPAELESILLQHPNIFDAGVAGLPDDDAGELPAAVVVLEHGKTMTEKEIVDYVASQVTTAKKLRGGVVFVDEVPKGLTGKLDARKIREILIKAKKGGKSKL

Chain of Ubiquitin carboxyl-terminal hydrolase 1 (Homo sapiens) (O94782 whole entry, looked up): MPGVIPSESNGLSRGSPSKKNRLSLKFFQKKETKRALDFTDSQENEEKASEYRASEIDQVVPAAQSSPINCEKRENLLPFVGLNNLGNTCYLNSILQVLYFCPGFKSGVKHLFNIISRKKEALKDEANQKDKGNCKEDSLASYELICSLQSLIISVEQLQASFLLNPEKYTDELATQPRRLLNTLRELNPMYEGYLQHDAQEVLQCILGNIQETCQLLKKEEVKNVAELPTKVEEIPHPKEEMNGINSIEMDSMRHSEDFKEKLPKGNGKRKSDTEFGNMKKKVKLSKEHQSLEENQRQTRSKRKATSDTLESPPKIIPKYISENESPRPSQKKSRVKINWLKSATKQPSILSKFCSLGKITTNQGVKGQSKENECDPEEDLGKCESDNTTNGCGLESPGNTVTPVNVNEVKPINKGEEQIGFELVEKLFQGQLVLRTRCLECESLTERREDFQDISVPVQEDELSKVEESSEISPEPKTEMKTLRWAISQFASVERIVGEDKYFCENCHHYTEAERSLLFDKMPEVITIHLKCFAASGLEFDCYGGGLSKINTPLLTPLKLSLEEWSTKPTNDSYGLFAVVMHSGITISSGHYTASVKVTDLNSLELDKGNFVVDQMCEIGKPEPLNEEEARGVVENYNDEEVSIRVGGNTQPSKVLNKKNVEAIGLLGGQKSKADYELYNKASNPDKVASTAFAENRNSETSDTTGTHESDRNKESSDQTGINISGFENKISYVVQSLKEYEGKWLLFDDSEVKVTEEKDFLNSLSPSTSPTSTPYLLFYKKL
Chain of Cytochrome P450 3A4 (Homo sapiens) (P08684 whole entry, looked up): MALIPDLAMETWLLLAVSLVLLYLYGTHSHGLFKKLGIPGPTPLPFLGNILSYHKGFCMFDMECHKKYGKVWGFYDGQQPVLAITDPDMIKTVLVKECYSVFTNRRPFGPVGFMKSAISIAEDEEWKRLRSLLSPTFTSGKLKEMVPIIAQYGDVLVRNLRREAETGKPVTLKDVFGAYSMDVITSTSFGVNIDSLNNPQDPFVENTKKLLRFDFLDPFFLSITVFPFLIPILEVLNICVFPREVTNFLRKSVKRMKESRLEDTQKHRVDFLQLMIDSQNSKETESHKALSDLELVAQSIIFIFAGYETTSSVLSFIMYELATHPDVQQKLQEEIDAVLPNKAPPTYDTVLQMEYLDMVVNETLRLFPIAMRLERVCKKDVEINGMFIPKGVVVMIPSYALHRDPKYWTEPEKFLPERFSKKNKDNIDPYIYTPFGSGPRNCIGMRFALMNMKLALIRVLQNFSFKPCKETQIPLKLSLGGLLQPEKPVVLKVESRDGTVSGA
Chain of DNA dC->dU-editing enzyme APOBEC-3G (Homo sapiens) (Q9HC16 whole entry, looked up): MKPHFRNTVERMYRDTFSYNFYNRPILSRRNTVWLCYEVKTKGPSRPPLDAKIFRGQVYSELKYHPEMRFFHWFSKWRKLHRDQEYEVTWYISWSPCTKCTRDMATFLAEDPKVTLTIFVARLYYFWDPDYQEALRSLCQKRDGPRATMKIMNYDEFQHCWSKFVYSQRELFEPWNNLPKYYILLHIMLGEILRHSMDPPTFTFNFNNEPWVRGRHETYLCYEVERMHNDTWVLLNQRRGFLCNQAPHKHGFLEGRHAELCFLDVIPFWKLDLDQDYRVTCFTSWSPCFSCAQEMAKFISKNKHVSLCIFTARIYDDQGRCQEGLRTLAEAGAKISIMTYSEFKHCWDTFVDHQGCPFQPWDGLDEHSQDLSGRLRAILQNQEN

For the compound `COC(=O)CCC(C)C1CCC2C3C(C[C@H](O)C12C)C1(C)CC[C@@H](O)CC1C[C@H]3O` (some centres undefined), the Potency entry in test [1], in test [2] and in test [3] was “inactive” in each case.
Take `NC(=O)c1ccc[n+]([C@@H]2OC(COP(=O)([O-])OP(=O)(O)OCC3OC(n4cnc5c(N)ncnc54)C(O)C3O)C(O)C2O)c1` (some centres undefined): the Potency entry in test [4] and in test [2] was “inactive” each time. Moreover, the outcome in test [5] was inactive.
For `COc1c2ccoc2cc2oc(C)cc(=O)c12`, the Potency in test [4] is 3.16 µM (active). Further, the Potency entry in test [1] and in test [2] was “inactive” in each case. In test [5], the compound was called inactive.
For the compound `Nc1nc2c(ncn2C2CC(O)C(CO)O2)c(=O)[nH]1` (centres undefined), the Potency entry in test [4] and in test [2] was “inactive” throughout. Also, the outcome in test [5] was inactive.
As to `COc1ccc(-c2cc(=O)c3c(OC(C)=O)cc(OC(C)=O)cc3o2)cc1`, in test [4], the Potency is 25.1 µM (active). Further, the Potency result in test [1] and in test [2] was “inactive” in each case. In addition, the compound was classed as inactive in test [5].
Regarding `c1ccc(-c2csc(-c3nc4ccccc4[nH]3)n2)cc1`, the Potency in test [4] was 1.26 µM (active); in test [2], 22.4 µM (active). Also, the Potency entry in test [1] is “inactive”.
Turning to `CN(C)c1ccc(O)c2c1C[C@@H]1C[C@H]3C(N(C)C)C(=O)C(C(N)=O)=C(O)[C@@]3(O)C(=O)C1=C2O` (some centres undefined), the Potency entry in test [1], in test [2] and in test [6] was “inactive” in each case. The compound was called inactive in test [5].
Consider `OCC(O)C(O)C(O)C(O)C(O)CO` (centres undefined), for which the Potency result in test [4] and in test [2] was “inactive” each time. Moreover, the outcome in test [5] was inactive.
Turning to `CSCCC(N)C(=O)NC(CC(C)C)C(=O)NC(Cc1ccccc1)C(=O)O` (centres undefined), the Potency entry in test [4] and in test [2] was “inactive” in each case. Also, in test [5], the result was inactive.
Regarding `CC(=O)OC1CC2C(C)(C)C(=O)CC[C@]2(C)C2CC[C@]3(C)C(=CC(=O)OC3c3ccoc3)[C@]12C` (some centres undefined), in test [4], the Potency is 6.31 µM (active). In addition, the Potency result in test [1] and in test [2] was “inactive” in each case. The outcome in test [5] was inactive.
In the case of `C[N+]1(C)C2CCC1CC(OC(=O)C(O)c1ccccc1)C2` (centres undefined), the Potency result in test [4], in test [2] and in test [6] was “inactive” throughout. In test [5], the call was inactive.
As to `CC(=O)OC1CC(OC(C)=O)[C@]2(C)C(CC(OC(C)=O)[C@@]3(C)C4=CC(=O)OC(c5ccoc5)[C@]4(C)CCC32)C1(C)C` (some centres undefined), in test [4], the Potency is 10 µM (active). Also, the Potency result in test [1] and in test [2] was “inactive” in each case. Besides, in test [5], the compound was called inactive.
As for `Nc1nc(=O)n(C2OC(CO)C(O)C2O)cc1Cl` (centres undefined), the Potency entry in test [4] and in test [2] was “inactive” in each case. The call in test [5] was inactive.
With `NC1C(O)OC(CO)[C@@H](O)[C@@H]1O[C@H]1O[C@@H](C(=O)O)C(O)C(O)C1O` (some centres undefined), the Potency result in test [4] and in test [2] was “inactive” throughout. Moreover, the result in test [5] was inactive.
Consider `CC1c2cccc(O)c2C(O)=C2C(=O)[C@]3(O)C(O)=C(C(N)=O)C(=O)C(N(C)C)C3C(O)C21` (some centres undefined), for which the Potency entry in test [4] and in test [2] was “inactive” each time. Moreover, the compound was called inactive in test [5].
For the compound `CC(CCC(=O)O)C1CCC2C3C(=O)CC4CC(=O)CC[C@@]4(C)C3CC(=O)[C@]12C` (some centres undefined), the Potency entry in test [4] and in test [2] was “inactive” each time. In addition, the compound was classed as inactive in test [5].
On to `COC(=O)C1OC(=O)C2OC23[C@]2(C)C(OC(C)=O)CC4C(C)(C)C(=O)CC[C@]4(C)C2CC[C@@]13C` (some centres undefined), for which the Potency entry in test [4] and in test [2] was “inactive” in each case. For the same compound, in test [5], the call was inactive.
For `COc1cc(OC)c2c(=O)c(-c3ccccc3)coc2c1`, in test [4], the Potency is 15.8 µM (active). Besides, the Potency result in test [1] and in test [2] was “inactive” each time.
For `O=c1[nH]cnc2c1ncn2C1CC(O)C(CO)O1` (centres undefined), the Potency entry in test [4] and in test [2] was “inactive” in each case.
Regarding `COc1ccc2c(=O)c(-c3ccccc3)coc2c1`, the Potency entry in test [1], in test [2] and in test [3] was “inactive” throughout.
In the case of `O=C(O)C(S)[C@@H](S)C(=O)O` (some centres undefined), the Potency entry in test [4] and in test [2] was “inactive” throughout. Also, the compound was called inactive in test [5].
`C[C@@]12CCC(OC(=O)c3ccccc3)CC1CCc1ccccc12` (some centres undefined): the Potency result in test [4] and in test [2] was “inactive” in each case.
With `COc1cc2c(C=O)c3c4c(cc(OC)c(OC)c4c2cc1OC)CCN3C`, the Potency result in test [1] is “inactive”. The Potency was 22.4 µM (active) in test [2] and 21.1 µM (active) in test [3].
For the compound `COC(=O)CC1C(C)(C)C(=O)C2CC3C4=CC(=O)OC(c5ccoc5)[C@]4(C)CCC3[C@@]1(C)C2=O` (some centres undefined), in test [4], the Potency is 7.94 µM (active). The Potency entry in test [1] and in test [2] was “inactive” throughout.
With `C=C1CCC2C(CC2(C)C)C(=O)CCC1O` (centres undefined), the Potency in test [4] was 2 µM (active). Also, the Potency result in test [1] and in test [2] was “inactive” throughout. Further, the call in test [5] was inactive.
As to `C=C1C(=O)OC2C[C@@]3(C)CCCC(C)C3=CC12` (some centres undefined), the Potency in test [4] is 7.94 µM (active). In addition, the Potency result in test [1] and in test [2] was “inactive” throughout.
Regarding `CC(=O)c1ccc[nH]1`, the Potency entry in test [4] and in test [2] was “inactive” each time.
Regarding `COc1ccc(-c2coc3cc(OC)cc(OC)c3c2=O)cc1`, the Potency entry in test [1] and in test [2] was “inactive” throughout. Besides, in test [5], the compound was classed as inactive.
In the case of `CC1CC[C@@]23CCC4(C)[C@@]5(C)CCC6C(C)(C)C(=O)CC[C@@]6(C)C5C=C[C@@]4(OC2=O)C3C1C` (some centres undefined), the Potency result in test [4] and in test [2] was “inactive” in each case.
For the compound `CC1(C)CC[C@]2(C(=O)O)CC[C@@]3(C)C(=CCC4[C@@]5(C)CCC(O)C(C)(C)C5CC[C@@]43C)C2C1` (some centres undefined), the Potency result in test [4] and in test [2] was “inactive” throughout.
With `O=C(O)/C=C/C=C/c1ccccc1`, the Potency entry in test [4] and in test [2] was “inactive” in each case.
